From PubChem
NCOA1 inh = inhibitors of human steroid receptor coactivator 1 (SRC1); Q15788; HEK293 GAL4-SRC1 luciferase reporter, luminescence; inhibition, % at 3.6 µM; actives 0.12% (n = 360,000); AID 588354;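 active means inhibition above the campaign mean plus 3 SD, with each screening campaign given its own cutoff, cut at about 60% in these data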;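 further: 0% = DMSO treated cells and 100% = gossypol at 36 µM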
LRH-1 inv ag = inverse agonists of human LRH-1 (NR5A2); O00482; HEK293T StAR-luciferase reporter, LRH-1 transfected, 24 h; inhibition, % at 3.6 µM; actives 0.13% (n = 360,000);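 active means inhibition above the mean inhibition of all tested compounds plus 3 SD, cut at about 73% in these data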;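 further: 0% = DMSO wells and 100% = reporter-only cells lacking LRH-1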
GalR3 antag = blocks the human galanin receptor 3; O60755; HEK293 GalR3-CNG cAMP membrane potential fluorescence; galR3 body fused to GalR1 C-terminus; inhibition, % at 3 µM; actives 0.44% (n = 360,000); AID 651719;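 active means inhibition above the screen-wide average plus 3 SD, cut at about 13% in these data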;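 further: forskolin and galanin both at EC90 stimulate the cells; cAMP rise reported by CNG channel membrane potential dye signal; 0% = forskolin plus galanin with DMSO and 100% = forskolin alone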
Target sequence (O60755 1-299 limits assumed): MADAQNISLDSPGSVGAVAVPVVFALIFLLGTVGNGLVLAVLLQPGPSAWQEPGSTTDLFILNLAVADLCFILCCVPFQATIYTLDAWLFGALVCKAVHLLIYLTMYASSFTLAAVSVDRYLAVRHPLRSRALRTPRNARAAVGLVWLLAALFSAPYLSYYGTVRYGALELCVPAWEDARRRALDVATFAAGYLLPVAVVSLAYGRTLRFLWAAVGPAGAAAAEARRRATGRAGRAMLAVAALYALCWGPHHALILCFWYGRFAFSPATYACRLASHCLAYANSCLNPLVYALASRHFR
SRC3 inh = human NCOA3 inhibition; HEK293 GAL4-SRC3 luciferase reporter, luminescence; inhibition, % at 3.6 µM; actives 0.17% (n = 360,000); AID 588352;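 active means inhibition above a per-campaign cutoff, the mean of all compounds plus 3 SD, cut at about 60% in these data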;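 further: 0% = DMSO-treated cells and 100% = gossypol-treated cells at 36 µM; higher means less SRC3-driven luciferase light from the GAL4 reporter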
NR2F2 inh = NR2F2 (human) inhibition, primary screen; AID 686940; inhibition, % at 8.6 µM; HEK293T NGFI-A luciferase reporter, luminescence; actives 0.7% (n = 370,000); P24468;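 active means inhibition above a per-plate cutoff, mean inhibition of test wells between control levels plus 3 SD, cut at about 38% in these data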;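 further: cells cotransfected with COUP-TFII expression vector driving the NGFI-A reporter; 0% = median of COUP-TF2 test wells and 100% = reporter-only cells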
SRC2 inh = human SRC2 (NCOA2) inhibition; Q15596; HEK293 GAL4-SRC2 luciferase reporter, luminescence; inhibition, % at 9 µM; actives 0.17% (n = 370,000); AID 651957;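 active means inhibition above the mean inhibition of all tested compounds plus 3 SD, set per campaign, cut at about 52% in these data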;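 further: 0% = DMSO treated cells and 100% = cells given Gossypol at 36 µM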
Gal4-VP16 ctr = counter-screen for COUP-TFII antagonists: inhibitors of VP16. shares compounds with NR2F2 inh. HEK293 Gal4-VP16 luciferase reporter, luminescence. inhibition, % at 8.5 µM. actives 25% (n = 2,500). AID 687007; in the data active means inhibition above about 13%
COUP-TFII conf = confirmation of human COUP-TFII (NR2F2) inhibitors; shares compounds with NR2F2 inh; HEK293 NGFI-A luciferase reporter, luminescence; inhibition, % at 8.5 µM; actives 45% (n = 2,500); AID 687008;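 active means mean inhibition over three repeats above a set limit taken from the earlier primary screen, cut at about 38% in these data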;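 further: 100% = cells given the luciferase reporter alone without the COUP-TF2 vector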
Numbers without * were called inactive; ! = not confirmed by another sample. Compounds with a hit are over-represented: about 1.1% of the library has one in this group of screens.

Screening Cc1ccc(S(=O)(=O)N2CCN(c3ncccn3)CC2)cc1C returned NCOA1 inh -4, LRH-1 inv ag 4, GalR3 antag -6, SRC3 inh -6, NR2F2 inh 2 and SRC2 inh -24.
Screening C=C(C(=O)c1ccccc1)C(C)C(=C)C(=O)c1ccccc1 returned NCOA1 inh 17, LRH-1 inv ag 21, GalR3 antag -1, SRC3 inh 41, NR2F2 inh 58*, SRC2 inh 47, Gal4-VP16 ctr 47* and COUP-TFII conf 87*.
COc1ccc(OC)c(NC(=O)CCC(=O)Oc2ccc(C)cc2)c1 was read as NCOA1 inh 0, LRH-1 inv ag 11, GalR3 antag -8, SRC3 inh 6, NR2F2 inh 39*, SRC2 inh -15, Gal4-VP16 ctr -6 and COUP-TFII conf 0.
For N#Cc1cc(-c2ccccc2)[nH]c1-c1nccc2ccccc12 the results were NCOA1 inh -2, LRH-1 inv ag 17, GalR3 antag -5, SRC3 inh 17, NR2F2 inh 50*, SRC2 inh 20, Gal4-VP16 ctr -4 and COUP-TFII conf 13.
`CCn1c(/C=C/c2c[nH]c3ccccc23)nc2ccccc2c1=O` gave NCOA1 inh -104, LRH-1 inv ag -95, GalR3 antag -7, SRC3 inh -92, NR2F2 inh -46 and SRC2 inh -13.
Screening COc1ccc(S(=O)(=O)N2CCN(C(=O)CSc3nc4ccccc4nc3N3CCCCC3)CC2)cc1 returned NR2F2 inh 19 and SRC2 inh 4.
COc1cccc2c1C(=O)c1c(O)c3c(c(O)c1C2=O)C[C@@](O)(C(C)=O)C[C@@H]3O[C@H]1C[C@H](N)[C@H](O)[C@H](C)O1 was read as NCOA1 inh 6, LRH-1 inv ag 99*, SRC3 inh 82*, NR2F2 inh 54*, SRC2 inh 27, Gal4-VP16 ctr 28* and COUP-TFII conf 44*.
Screening CN(C)c1ccc(-c2ccnc3c2CC(C)(C(=O)NCc2ccco2)O3)cc1 (configuration not stated) returned NCOA1 inh 3, LRH-1 inv ag 27, GalR3 antag -7, SRC3 inh -8, NR2F2 inh 49*, SRC2 inh 14, Gal4-VP16 ctr -10 and COUP-TFII conf 12.
Screening Cc1ccc(NC(=O)c2cc(CC(C)C)nc3ccccc23)cc1 returned NCOA1 inh -40, LRH-1 inv ag -3, GalR3 antag -3, SRC3 inh 11, NR2F2 inh 17 and SRC2 inh -16.
Screening CCCCCCCCN1C(=O)[C@@H](CC(=O)N2CCCC2)C[C@@]2(C(=O)OC)C1=C[C@H](COCc1ccccc1)O[C@@H]2C returned NR2F2 inh -2 and SRC2 inh 1.
For CCOC(=O)[C@]12CCC=C1N(Cc1cccc3ccccc13)C(=O)[C@H](CC(=O)NCc1ccc(OC)c(OC)c1)C2 the results were LRH-1 inv ag 2, GalR3 antag 0, NR2F2 inh 37*, SRC2 inh 2, Gal4-VP16 ctr -6 and COUP-TFII conf 13.
COC(=O)[C@]12C[C@H](CC(=O)NCCCCc3ccccc3)C(=O)N(Cc3ccc(Cl)cc3Cl)C1=C[C@H](COCc1ccccc1)O[C@@H]2C was read as NR2F2 inh 8 and SRC2 inh -28.
`c1ccc(-c2cccc(CNc3nc(-c4ccccn4)nnc3-c3ccccc3)c2)cc1` gave NR2F2 inh 51*, Gal4-VP16 ctr -2 and COUP-TFII conf 8.
For COc1ccccc1OCc1ccc(C(=O)Nc2ccncc2)o1 the results were NCOA1 inh 10, LRH-1 inv ag -2, GalR3 antag -5, SRC3 inh 32, NR2F2 inh 39*, SRC2 inh 8, Gal4-VP16 ctr 3 and COUP-TFII conf 16.
`COc1ccc(/C=C2\CC/C(=C\c3ccc(OC)c(OC)c3)C2=O)cc1OC` gave NCOA1 inh 45, LRH-1 inv ag 7, GalR3 antag -4, SRC3 inh 51, NR2F2 inh 51*, SRC2 inh 65*, Gal4-VP16 ctr 32* and COUP-TFII conf 50*.
Screening c1ccc(CN2CCN(c3ncccn3)CC2)cc1 returned NCOA1 inh -18, LRH-1 inv ag 20, GalR3 antag 2, SRC3 inh 12, NR2F2 inh 12 and SRC2 inh 20.
`CCCCC(Nc1ncnc2ccccc12)C(=O)O` (configuration not stated) gave NCOA1 inh 7, LRH-1 inv ag -3, GalR3 antag 1, SRC3 inh 14, NR2F2 inh -3 and SRC2 inh -8.
Screening C(C#CCCCCCCCCC[n+]1ccccc1)#CCCCCCCCCC[n+]1ccccc1 returned NCOA1 inh 38, LRH-1 inv ag 85*, SRC3 inh 65*!, NR2F2 inh 65*, SRC2 inh -9, Gal4-VP16 ctr 16* and COUP-TFII conf 36.
For CCCCc1ccc(N/C(N)=N/c2nc(C)cc(C)n2)cc1 the results were NCOA1 inh 10, LRH-1 inv ag 16, GalR3 antag 41*, SRC3 inh 32, NR2F2 inh 49*, SRC2 inh 37, Gal4-VP16 ctr 29* and COUP-TFII conf 56*.
Screening COC(CNC(=O)[C@H](Cc1ccccc1)NC(C)(C)C(=O)NC1CCCCC1)OC returned NR2F2 inh 17.
C=CCN1[C@@H](Cc2ccccc2)COc2cccc(F)c2S1(=O)=O was read as NR2F2 inh 6 and SRC2 inh 2.
CN(C)C=Nc1ccc(Cn2cnc3nc4ccc(Cl)cc4cc3c2=O)cc1 was read as NR2F2 inh -10 and SRC2 inh -27.
For NS(=O)(=O)c1ccc(CCNc2ncnc3sccc23)cc1 the results were NCOA1 inh 20, LRH-1 inv ag 33, GalR3 antag 4, SRC3 inh 15, NR2F2 inh 53*, SRC2 inh 28, Gal4-VP16 ctr -8 and COUP-TFII conf 37.
CSc1nc2c(cc1C#N)CCC2 was read as NCOA1 inh 8, LRH-1 inv ag 5, GalR3 antag -2, SRC3 inh 6, NR2F2 inh -5 and SRC2 inh -9.
For COc1ccc(C(=O)CSc2nnc(-c3n[nH]c4c3CCC4)n2N)cc1OC the results were NR2F2 inh -131 and SRC2 inh -145.
